High-throughput results deposited in PubChem by National Center for Advancing Translational Sciences (NCATS).
This is one part of a sample in which hits are shown more often than they occur.
G9a inh: qHTS Assay for Inhibitors of Histone Lysine Methyltransferase G9a; AID 504332, 2011; G9a H3K9 monomethylation, AlphaScreen, 2 h; 8.8% of 350,000 active; Histone-lysine N-methyltransferase EHMT2 (Homo sapiens), Q96KQ7; Potency, µM (top dose mostly 102 µM), inactives show top-dose activity, negative = inhibition, actives largely listed as inhibitors; further: on the % scale 0 is the no-effect control and ±100 the full control effect; nearly all actives have a fitted effect of over 75% in size
Target sequence (Q96KQ7 913-1193 limits assumed): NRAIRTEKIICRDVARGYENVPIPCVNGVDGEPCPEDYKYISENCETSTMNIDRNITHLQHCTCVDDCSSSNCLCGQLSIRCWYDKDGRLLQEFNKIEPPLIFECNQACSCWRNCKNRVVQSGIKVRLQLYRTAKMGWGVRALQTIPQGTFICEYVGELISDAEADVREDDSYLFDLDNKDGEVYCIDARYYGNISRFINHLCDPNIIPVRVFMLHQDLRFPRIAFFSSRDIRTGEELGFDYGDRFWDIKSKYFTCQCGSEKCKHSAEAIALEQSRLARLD
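Chemiluminescent proximity detection of H3K9 monomethylation, read after 10 min bead incubation in the dark. Reaction: 20 nM G9a, 500 nM biotin-H3K9 peptide, 20 uM SAM cofactor, 2 h, room temperature, following 15 min enzyme-compound preincubation.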
12-LOX inh: Primary qHTS assay for inhibitors of human arachidonate 12S-lipoxygenase (ALOX12): Round 2 | purified 12hLO, xylenol orange hydroperoxide absorbance | Potency, µM (series often up to 108 µM), inactives show top-dose activity change, negative = inhibition, hits mostly inhibitors | 1.1% of 580,000 active; further: on the % scale 0 is the no-effect control and ±100 the full control effect
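Purified human 12hLO at 150 nM in 25 mM Hepes, 0.01% Triton X-100, pH 7.0, preincubated 15 min at room temperature with compound. Reaction started with 40 uM arachidonic acid, 30 min at room temperature. Hydroperoxide measured by Fe-xylenol orange, 573/405 nm absorbance ratio.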
VDR inh: Inhibitors of the vitamin D receptor (VDR): qHTS; Vitamin D3 receptor (Homo sapiens), P11473; VDR-SRC2-3 peptide fluorescence polarization, 2 h; Potency, µM, for the others: max response, negative = inhibition, usual class: inhibitors; 0.93% of 400,000 active; AID 504847, 2011; further: on the % scale 0 is the no-effect control and ±100 the full control effect
Target sequence (P11473 whole entry, looked up): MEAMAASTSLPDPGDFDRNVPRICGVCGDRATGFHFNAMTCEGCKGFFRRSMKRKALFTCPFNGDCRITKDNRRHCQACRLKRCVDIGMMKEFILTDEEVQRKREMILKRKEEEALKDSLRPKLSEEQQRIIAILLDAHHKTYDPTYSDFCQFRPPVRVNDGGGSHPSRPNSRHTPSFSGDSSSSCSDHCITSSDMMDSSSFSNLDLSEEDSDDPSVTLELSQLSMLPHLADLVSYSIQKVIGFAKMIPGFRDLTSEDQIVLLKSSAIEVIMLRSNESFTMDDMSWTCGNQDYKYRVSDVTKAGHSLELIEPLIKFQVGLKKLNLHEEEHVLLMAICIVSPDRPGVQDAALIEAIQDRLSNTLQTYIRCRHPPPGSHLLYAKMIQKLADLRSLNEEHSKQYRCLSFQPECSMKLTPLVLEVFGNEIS
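After 23 nl compound addition and a short centrifugation, plates sat for 2 hours at ambient temperature; polarization of fluorescence then indicated loss of VDR binding to peptide SRC2-3.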
Sfp PPTase inh: qHTS Assay for Inhibitors of Bacillus subtilis Sfp phosphopantetheinyl transferase (PPTase). Biochemical Sfp PPTase activity, qHTS. Potency, µM, without a hit: largest response in the series, negative = inhibition, hits mostly inhibitors. 3.5% of 310,000 active;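 further: the enzyme is Sfp with the accession as filed and its product quenches rhodamine fluorescence; 0% = enzyme reaction without inhibitor and -100% = no enzyme wells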
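Step 1, compound plus 15 nM Sfp-PPTase, 15 min, room temperature. Step 2, add rhodamine-CoA (5 uM) and BHQ-2-YbbR (12.5 uM). Step 3, read 525/598 nm fluorescence at 0 and 30 min.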
GRP78 ERSR act: qHTS for Inducers of the Endoplasmic Reticulum Stress Response (ERSR) in Human Glioma: qHTS | 0.02% of 420,000 active | U87-MG GRP78 promoter luciferase reporter, 16 h | Potency, µM, for the others: at the top dose activation, most hits filed as activators; further: series mostly up to about 76 µM; % of control where 0% means no effect; nearly all actives have a fitted effect of over 35% in size
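Stably transfected U87-MG human glioma cells carrying a GRP78-based luminescent sensor were seeded at 1000 cells/well, pin-dosed with compounds and incubated 16 h. Luciferase reagent was then added, and end-point luminescence was read after 10 min at room temperature.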
An asterisk follows results filed as active; [ ] = another dose, or the depositor's remark. The call rests on the fitted dose curve; in most records, active means well fitted curve in the direction sought with a large enough effect; inconclusive means small, poorly fitted or top-dose-only effect, or another doubt; inactive means no such curve, though single readings can be large; an effect the other way counts as inactive or inconclusive. Potency means the concentration at half of the fitted maximal effect.

Results for Cc1ccc2[nH]c(C(=O)NCc3ccc(C(=O)N4CCN(C)CC4)cc3)cc2c1 ?
12-LOX inh: -23%

What do the screens show for `Cc1ccc(S(=O)(=O)N2CCN(C(=O)COC(=O)CCOc3ccccc3C)CC2)c(C)c1`?
G9a inh: 11µM*; 12-LOX inh: inconclusive; VDR inh: 8%; GRP78 ERSR act: -4%

How did CC(C)(O)C#Cc1ccc(C2NCCS2)cc1 (stereo not given) do in these assays?
12-LOX inh: -21%

What do the screens show for `O=S(=O)(Nc1nc2ccccc2nc1N1CCc2ccccc2C1)c1ccc(Br)cc1`?
G9a inh: 8.9µM*; 12-LOX inh: -5%; VDR inh: -6%; Sfp PPTase inh: -15%; GRP78 ERSR act: -8%

Results for CCc1ccc2c(c1)-c1ccccc1S(=O)(=O)N2CC(=O)Nc1cccc(Cl)c1C ?
12-LOX inh: -9%

How did COc1ccccc1CN1CCC2(CC1)OC(=O)N(Cc1ccccc1)C2(C)c1ccccc1 (stereo not given) do in these assays?
12-LOX inh: -9%

How did O=C(/C=C\c1ccco1)Nc1nc(-c2ccc3ccccc3c2)cs1 do in these assays?
G9a inh: 50µM*; 12-LOX inh: inconclusive; VDR inh: -24%; Sfp PPTase inh: 12%; GRP78 ERSR act: -5%

Results for N#Cc1cccnc1Oc1ccc(C(N)=O)cc1 ?
12-LOX inh: 3%

Results for CN(C)CCNC(=O)c1ccc2c(c1)NC(=O)C(CS(=O)(=O)Cc1cccc(Br)c1)N2 (stereo not given) ?
G9a inh: inconclusive; 12-LOX inh: 268%; VDR inh: 11%; GRP78 ERSR act: -3%

How did CC(=O)NNC(=O)COC(=O)c1ccccc1Sc1ccccc1C#N do in these assays?
12-LOX inh: 5%

Results for Cc1cc(C)cc(-c2cccc(CN)c2)c1 ?
12-LOX inh: 28%[176 µM]

Results for CCCSS/C(CCO)=C(/C)N(C=O)Cc1cnc(C)nc1N ?
G9a inh: inconclusive; VDR inh: 25µM*; Sfp PPTase inh: 56µM*; GRP78 ERSR act: -11%

How did COCCNC[C@@H]1C=C(C)[C@H](Cc2nnc(-c3ccc(OC)cc3)o2)C[C@H]1C(C)C do in these assays?
12-LOX inh: 23%[176 µM]

How did O=C1[O][Bi][O]c2ccccc21 do in these assays?
G9a inh: 3.2µM*; VDR inh: 2%; Sfp PPTase inh: 9%; GRP78 ERSR act: -2%

Results for CCCCNc1ccc(S(=O)(=O)c2cccc([N+](=O)[O-])c2)cc1[N+](=O)[O-] ?
G9a inh: 7.9µM*; 12-LOX inh: -22%; VDR inh: -5%; Sfp PPTase inh: 1%; GRP78 ERSR act: -3%

Results for CC(C)C1=NOC2(CCCN(CC3CCCCC3)C2)C1 (stereo not given) ?
12-LOX inh: 1%[12.5 µM]

What do the screens show for `Cc1cc(C(=O)OC(C)C(=O)Nc2cc(C)on2)c2ccccc2n1` (stereo not given)?
12-LOX inh: 3%

Results for OC(CN1CCN(c2ccccn2)CC1)Cn1c2ccc(Cl)cc2c2cc(Cl)ccc21 (stereo not given) ?
G9a inh: -4%[59 µM]; 12-LOX inh: 0%; VDR inh: 1%; Sfp PPTase inh: -4%; GRP78 ERSR act: -6%

What do the screens show for `O=C(N/N=C/c1ccc(O)c(O)c1)c1cccc(S(=O)(=O)N2CCCCC2)c1`?
G9a inh: 50µM*; 12-LOX inh: inconclusive; VDR inh: -20%; Sfp PPTase inh: -23%; GRP78 ERSR act: 1%

What do the screens show for `Cc1nn2c(c1-c1ccnn1C(C)C)N(Cc1ccc(C(=O)O)s1)CCC2`?
12-LOX inh: 28µM*

Results for Cc1ccc(NC(=S)NC2CCSc3ccccc32)cc1C (stereo not given) ?
G9a inh: -6%; 12-LOX inh: 45µM*; VDR inh: 21%; Sfp PPTase inh: 9%; GRP78 ERSR act: -2%

Results for COc1cc(C(=O)O)nc2ccccc12 ?
G9a inh: 12%[2.33 µM]; 12-LOX inh: inconclusive; VDR inh: -7%; Sfp PPTase inh: 63µM*; GRP78 ERSR act: 0%

What do the screens show for `O=C(CN1C(=O)/C(=C2\SC(=S)N(CCS(=O)(=O)O)C2=O)c2ccccc21)Nc1cccc(Br)c1`?
G9a inh: 8.9µM*; 12-LOX inh: inconclusive; VDR inh: inconclusive; Sfp PPTase inh: 56µM*; GRP78 ERSR act: -2%

How did NC(=O)C(Sc1ccccc1F)c1ccccc1 (stereo not given) do in these assays?
12-LOX inh: 22%

Results for NC(=O)c1sc2nc(-c3cccs3)ccc2c1N ?
G9a inh: 35µM*; 12-LOX inh: 0%; VDR inh: -9%; Sfp PPTase inh: -13%; GRP78 ERSR act: 3%

How did O=C1CCCC/C1=N\Nc1ccc(OCc2ccccc2)cc1 do in these assays?
G9a inh: 40µM*; 12-LOX inh: inconclusive; VDR inh: 0%; Sfp PPTase inh: -1%; GRP78 ERSR act: 1%

Results for CN(Cc1ccco1)c1ccnc(-c2ccoc2)n1 ?
12-LOX inh: inconclusive; VDR inh: 45µM*; Sfp PPTase inh: 50µM*; GRP78 ERSR act: -1%

How did C/C(CCc1ccccc1)=N\NC(=S)NCCc1ccccc1 do in these assays?
G9a inh: inconclusive; 12-LOX inh: 40µM*; VDR inh: 4%; Sfp PPTase inh: 1%; GRP78 ERSR act: -1%

What do the screens show for `COc1cc2nc(N3CCN(c4cc(C)ccc4C)CC3)nc(N)c2cc1OC`?
G9a inh: 50µM*; 12-LOX inh: inconclusive; VDR inh: -1%; Sfp PPTase inh: 79µM*; GRP78 ERSR act: -17%

How did Cn1cc(/C=N/Nc2ccccc2)c2ccccc21 do in these assays?
G9a inh: 13µM*; 12-LOX inh: inconclusive; VDR inh: inconclusive; Sfp PPTase inh: -3%; GRP78 ERSR act: 6%

Results for Cc1cc(N2CCN(C)CC2)nc2ccc(NC(=S)N3CCN(c4ccc(F)cc4)CC3)cc12 ?
G9a inh: -20%[59 µM]; 12-LOX inh: 34%; VDR inh: 8%; Sfp PPTase inh: 25%; GRP78 ERSR act: -18%
